Measured values published in the supplement of paper PMC10849652.
Of roughly 7,900 targets only a part is listed; those with a hit were picked by preference. About 0.6% of all pairs of compound and target were hits. A number with no mark means an inactive call.

Columns and labels:
Assay in all cases: log2 fold change, soluble protein after heating vs DMSO (PISA); higher = thermal stabilisation; K562 cells, 10 uM, 30 min; active = over 0.2 and 3.5 SD of the protein, either way, in both replicates (recomputed)
[1] = compound: C1=CC=C(C=C1)[C@H](COC2=CC3=C(C=C2)NC(=O)N3)NC(=O)C4=CC=CN(C4=O)CC5=CC(=C(C=C5)F)F
Summary of the method: (§1)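 K562 cells at 2×10^6 cells/mL were exposed to 10 μM compound for 30 min, then aliquots were heated for 3 min across 48°C-58°C, pooled, and extracted in PBS containing 0.5% NP-40 at 4°C. The supernatant after 21,000xg for 90 min was taken as soluble protein and measured by TMTpro 16plex LC-MS/MS with channel sums equalised. Thermal stability is reported relative to control samples, with values from duplicates. Fold changes are given on a log2 scale.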

[2] = compound: CC1=C(SC2=C1C(=N[C@H](C3=NN=C(N32)C)CC(=O)N)C4=CC=C(C=C4)Cl)C
Summary of the method: as §1

[3] = compound: CC1=C2C(=CC=C1)N=C(N(C2=O)C3=CC=CC=C3C)CN4C=NC5=C(N=CN=C54)N
Summary of the method: as §1

[4] = compound: Cc1sc2c(c1C)C(c1ccc(Cl)cc1)=N[C@@H](CC(=O)OC(C)(C)C)c1nnc(C)n1-2
Summary of the method: as §1

[5] = compound: c1ccc([C@@H]2C[C@H]2NC2CCNCC2)cc1
Summary of the method: as §1

Sequence of UniProt Q9H2P9 (Q9H2P9 whole entry, looked up): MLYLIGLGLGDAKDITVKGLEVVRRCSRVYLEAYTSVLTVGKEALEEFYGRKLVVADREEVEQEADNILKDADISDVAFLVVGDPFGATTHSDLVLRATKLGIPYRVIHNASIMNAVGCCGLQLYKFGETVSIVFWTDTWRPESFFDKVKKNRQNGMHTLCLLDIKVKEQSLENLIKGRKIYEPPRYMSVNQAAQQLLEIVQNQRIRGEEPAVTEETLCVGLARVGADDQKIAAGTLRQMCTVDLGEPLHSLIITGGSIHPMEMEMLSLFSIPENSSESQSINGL
Sequence of UniProt Q96KP1 (Q96KP1 whole entry, looked up): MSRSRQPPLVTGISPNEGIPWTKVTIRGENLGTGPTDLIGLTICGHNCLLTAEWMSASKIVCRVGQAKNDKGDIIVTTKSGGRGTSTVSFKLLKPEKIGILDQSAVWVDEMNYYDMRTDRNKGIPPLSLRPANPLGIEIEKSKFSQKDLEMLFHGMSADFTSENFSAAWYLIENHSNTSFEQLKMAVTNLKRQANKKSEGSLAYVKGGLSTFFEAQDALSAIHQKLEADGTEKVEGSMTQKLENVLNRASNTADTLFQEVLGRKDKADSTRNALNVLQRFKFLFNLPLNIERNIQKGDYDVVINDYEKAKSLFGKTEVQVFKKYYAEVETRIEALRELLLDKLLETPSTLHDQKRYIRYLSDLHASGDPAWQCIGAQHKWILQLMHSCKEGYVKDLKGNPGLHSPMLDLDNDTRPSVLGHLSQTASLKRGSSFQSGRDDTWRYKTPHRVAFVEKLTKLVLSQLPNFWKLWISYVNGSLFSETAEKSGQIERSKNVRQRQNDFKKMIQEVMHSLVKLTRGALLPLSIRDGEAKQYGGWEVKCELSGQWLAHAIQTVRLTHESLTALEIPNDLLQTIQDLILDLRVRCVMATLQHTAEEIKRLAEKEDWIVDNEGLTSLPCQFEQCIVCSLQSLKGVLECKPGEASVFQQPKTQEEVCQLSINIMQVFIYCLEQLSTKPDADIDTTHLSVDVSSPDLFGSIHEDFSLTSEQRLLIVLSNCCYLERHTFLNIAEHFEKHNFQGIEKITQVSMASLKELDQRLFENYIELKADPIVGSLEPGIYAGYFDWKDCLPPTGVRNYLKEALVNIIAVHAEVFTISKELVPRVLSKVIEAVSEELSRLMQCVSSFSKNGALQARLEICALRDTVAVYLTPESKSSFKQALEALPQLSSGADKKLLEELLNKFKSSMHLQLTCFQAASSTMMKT
Sequence of UniProt Q9NXW2 (Q9NXW2 whole entry, looked up): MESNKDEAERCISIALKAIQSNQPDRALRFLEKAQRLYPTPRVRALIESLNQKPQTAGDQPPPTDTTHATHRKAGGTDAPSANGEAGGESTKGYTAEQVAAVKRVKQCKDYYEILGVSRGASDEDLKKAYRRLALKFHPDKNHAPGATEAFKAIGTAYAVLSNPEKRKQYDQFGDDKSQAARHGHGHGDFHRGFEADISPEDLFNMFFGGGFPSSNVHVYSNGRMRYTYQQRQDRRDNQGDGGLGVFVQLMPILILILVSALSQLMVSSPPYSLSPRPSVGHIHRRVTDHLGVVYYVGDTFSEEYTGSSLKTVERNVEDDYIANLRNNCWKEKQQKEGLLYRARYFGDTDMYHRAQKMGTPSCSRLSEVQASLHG
Sequence of UniProt Q8IX18 (Q8IX18 whole entry, looked up): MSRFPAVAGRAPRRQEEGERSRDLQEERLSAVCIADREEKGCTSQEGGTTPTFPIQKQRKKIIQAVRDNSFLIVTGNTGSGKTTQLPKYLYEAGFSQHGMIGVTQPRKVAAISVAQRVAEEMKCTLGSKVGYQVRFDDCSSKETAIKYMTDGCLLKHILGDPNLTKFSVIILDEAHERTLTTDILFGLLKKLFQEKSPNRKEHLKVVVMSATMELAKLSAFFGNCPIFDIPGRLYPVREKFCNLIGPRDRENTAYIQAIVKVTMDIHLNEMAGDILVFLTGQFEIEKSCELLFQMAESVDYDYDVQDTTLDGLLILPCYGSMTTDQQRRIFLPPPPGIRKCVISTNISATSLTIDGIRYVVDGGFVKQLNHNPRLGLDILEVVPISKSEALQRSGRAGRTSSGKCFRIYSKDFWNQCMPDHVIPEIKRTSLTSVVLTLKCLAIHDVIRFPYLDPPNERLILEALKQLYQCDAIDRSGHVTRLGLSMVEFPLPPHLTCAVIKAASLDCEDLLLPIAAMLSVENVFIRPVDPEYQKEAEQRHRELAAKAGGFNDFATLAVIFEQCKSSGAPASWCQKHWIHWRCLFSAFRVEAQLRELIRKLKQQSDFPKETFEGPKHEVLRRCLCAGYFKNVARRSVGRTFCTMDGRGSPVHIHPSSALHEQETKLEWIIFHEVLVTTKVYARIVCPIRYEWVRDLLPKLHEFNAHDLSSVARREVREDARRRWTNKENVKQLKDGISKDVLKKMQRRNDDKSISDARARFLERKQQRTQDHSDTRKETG
Sequence of UniProt Q5W0V3 (Q5W0V3 whole entry, looked up): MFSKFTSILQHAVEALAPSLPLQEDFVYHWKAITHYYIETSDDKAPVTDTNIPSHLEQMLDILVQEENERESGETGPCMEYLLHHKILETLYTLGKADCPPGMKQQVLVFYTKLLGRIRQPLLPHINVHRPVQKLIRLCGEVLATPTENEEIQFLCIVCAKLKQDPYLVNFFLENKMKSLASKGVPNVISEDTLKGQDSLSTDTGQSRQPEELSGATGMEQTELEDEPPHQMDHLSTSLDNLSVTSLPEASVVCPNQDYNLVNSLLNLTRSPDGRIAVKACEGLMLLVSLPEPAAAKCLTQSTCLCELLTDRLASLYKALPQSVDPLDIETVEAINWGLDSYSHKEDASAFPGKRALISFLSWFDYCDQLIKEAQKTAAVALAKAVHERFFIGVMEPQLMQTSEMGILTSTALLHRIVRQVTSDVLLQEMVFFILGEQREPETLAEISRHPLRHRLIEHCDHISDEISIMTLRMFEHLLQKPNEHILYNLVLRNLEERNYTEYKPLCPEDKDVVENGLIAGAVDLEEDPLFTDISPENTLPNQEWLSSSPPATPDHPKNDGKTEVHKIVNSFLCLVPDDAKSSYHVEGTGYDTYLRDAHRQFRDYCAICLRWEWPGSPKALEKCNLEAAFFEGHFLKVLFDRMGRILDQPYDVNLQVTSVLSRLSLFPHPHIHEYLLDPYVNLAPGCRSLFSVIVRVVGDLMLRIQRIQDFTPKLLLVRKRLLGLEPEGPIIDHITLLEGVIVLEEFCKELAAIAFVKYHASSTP
Sequence of UniProt Q13948 (Q13948 whole entry, looked up): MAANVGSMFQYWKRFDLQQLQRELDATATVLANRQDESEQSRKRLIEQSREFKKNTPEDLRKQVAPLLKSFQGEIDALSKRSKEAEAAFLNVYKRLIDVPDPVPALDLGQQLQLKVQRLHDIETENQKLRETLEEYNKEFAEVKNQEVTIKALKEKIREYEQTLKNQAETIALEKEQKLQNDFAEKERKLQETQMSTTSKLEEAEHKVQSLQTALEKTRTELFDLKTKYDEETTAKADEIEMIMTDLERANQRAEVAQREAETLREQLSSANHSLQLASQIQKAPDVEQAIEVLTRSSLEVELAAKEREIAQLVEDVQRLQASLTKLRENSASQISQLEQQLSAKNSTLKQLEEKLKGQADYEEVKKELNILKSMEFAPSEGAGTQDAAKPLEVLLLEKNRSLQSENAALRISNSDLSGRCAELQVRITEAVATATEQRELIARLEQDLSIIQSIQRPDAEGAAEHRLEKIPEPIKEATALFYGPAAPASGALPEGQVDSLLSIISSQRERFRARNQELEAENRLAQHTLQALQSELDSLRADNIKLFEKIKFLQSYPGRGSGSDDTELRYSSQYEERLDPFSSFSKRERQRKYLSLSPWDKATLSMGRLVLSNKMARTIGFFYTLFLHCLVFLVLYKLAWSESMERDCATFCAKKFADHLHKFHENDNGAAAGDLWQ
Sequence of UniProt P10619 (P10619 whole entry, looked up): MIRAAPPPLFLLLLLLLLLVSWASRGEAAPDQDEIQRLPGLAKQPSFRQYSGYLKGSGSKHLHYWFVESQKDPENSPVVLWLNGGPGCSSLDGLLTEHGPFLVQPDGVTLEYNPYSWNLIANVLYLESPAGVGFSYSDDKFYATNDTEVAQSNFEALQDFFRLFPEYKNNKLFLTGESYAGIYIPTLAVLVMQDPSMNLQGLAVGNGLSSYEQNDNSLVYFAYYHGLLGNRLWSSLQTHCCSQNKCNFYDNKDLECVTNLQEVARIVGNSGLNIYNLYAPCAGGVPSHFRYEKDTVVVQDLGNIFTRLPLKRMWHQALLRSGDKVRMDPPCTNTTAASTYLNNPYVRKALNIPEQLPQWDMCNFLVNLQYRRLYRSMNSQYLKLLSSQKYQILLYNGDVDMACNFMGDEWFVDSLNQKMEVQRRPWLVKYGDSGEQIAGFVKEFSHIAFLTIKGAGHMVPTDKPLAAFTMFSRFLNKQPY
Sequence of UniProt P26641 (P26641 whole entry, looked up): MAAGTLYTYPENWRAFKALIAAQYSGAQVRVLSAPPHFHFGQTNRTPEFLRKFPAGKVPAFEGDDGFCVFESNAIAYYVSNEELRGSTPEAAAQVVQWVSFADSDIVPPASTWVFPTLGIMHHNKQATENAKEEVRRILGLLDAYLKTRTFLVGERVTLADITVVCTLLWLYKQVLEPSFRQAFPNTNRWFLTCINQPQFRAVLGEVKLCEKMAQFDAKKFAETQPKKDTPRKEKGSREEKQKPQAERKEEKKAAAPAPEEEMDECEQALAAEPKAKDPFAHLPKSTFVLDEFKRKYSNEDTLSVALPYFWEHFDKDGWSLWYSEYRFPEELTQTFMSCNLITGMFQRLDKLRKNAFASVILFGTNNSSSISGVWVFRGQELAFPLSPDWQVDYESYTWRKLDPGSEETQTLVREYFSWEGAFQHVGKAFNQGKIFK
Sequence of UniProt Q96GG9 (Q96GG9 whole entry, looked up): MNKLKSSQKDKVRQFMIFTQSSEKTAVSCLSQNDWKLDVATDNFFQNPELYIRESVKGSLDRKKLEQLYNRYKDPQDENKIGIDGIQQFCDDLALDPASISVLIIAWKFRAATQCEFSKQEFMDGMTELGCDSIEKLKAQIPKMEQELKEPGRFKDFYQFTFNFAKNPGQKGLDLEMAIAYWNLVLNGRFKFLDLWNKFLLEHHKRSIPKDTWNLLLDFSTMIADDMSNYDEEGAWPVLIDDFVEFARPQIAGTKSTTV

Target | log2 fold change [1] | log2 fold change [2] | log2 fold change [3] | log2 fold change [4] | log2 fold change [5]
CTSA (UniProt P10619) | 0.004 | -0.063 | -0.034 | -0.018 | 0.03
CUTA isoform 2 (UniProt O60888) | 0.099 | 0.116 | -0.289 | -0.123 | 0.015
FAM160B1 (UniProt Q5W0V3) | -0.005 | 0.026 | -0.01 | -0.022 | -0.041
DMAC1 (UniProt Q96GE9) | 0.058 | -0.041 | 0.05 | -0.085 | 0.023
DHX40 (UniProt Q8IX18) | 0.026 | 0.101 | 0.072 | 0.093 | -0.022
DNM2 (UniProt P50570) | -0.023 | 0.044 | 0.078 | -0.027 | -0.036
DYRK1A isoform 2 (UniProt Q13627) | -0.062 | 0.059 | 0.085 | 0.026 | 0.011
DCAF6 isoform 3 (UniProt Q58WW2) | 0.04 | -0.017 | 0.003 | 0.032 | 0.027
DBR1 (UniProt Q9UK59) | 0.023 | 0 | 0 | 0.017 | 0.057
DNAH5 (UniProt Q8TE73) | 0.074 | 0.023 | 0.08 | 0.139 | 0.062
DNAJB12 (UniProt Q9NXW2) | -0.044 | 0.027 | 0.081 | -0.011 | 0.011
EPHX2 (UniProt E5RI53) | -0.024 | – | – | – | –
CTSB (UniProt P07858) | -0.015 | -0.024 | 0.019 | -0.024 | -0.035
CTSV (UniProt O60911) | -0.02 | -0.087 | 0.021 | -0.065 | 0.005
ERCC6 (UniProt Q03468) | 0.013 | -0.025 | -0.018 | -0.008 | 0.151
DPYSL2 (UniProt Q16555) | -0.012 | 0.072 | 0.093 | 0.01 | 0.014
EGLN1 (UniProt Q9GZT9) | 0.055 | 0.06 | 0.013 | 0.008 | 0.019
EEF1AKNMT (UniProt Q8N6R0) | -0.146 | 0.049 | 0.121 | 0.028 | -0.063
ESS2 (UniProt Q96DF8) | 0.04 | -0.06 | -0.096 | 0.018 | 0.075
EEF1G isoform 2 (UniProt P26641) | -0.068 | 0.005 | -0.049 | -0.001 | -0.006
DHPS (UniProt P49366) | -0.014 | 0.013 | -0.014 | 0.013 | 0.081
DUS2 (UniProt Q9NX74) | 0.024 | 0.055 | 0.109 | -0.087 | -0.023
DIAPH1 (UniProt O60610) | -0.073 | -0.027 | 0.026 | 0.049 | -0.018
EIF4E isoform 2 (UniProt P06730) | 0.029 | -0.026 | -0.002 | -0.144 | 0.009
DPH5 isoform 5 (UniProt Q9H2P9) | -0.025 | 0.054 | 0.092 | -0.009 | 0
ERCC2 (UniProt P18074) | 0 | -0.025 | -0.044 | -0.104 | 0.05
DAXX (UniProt Q9UER7) | 0.166 | 0.178 | 0.197 | 0.017 | -0.101
CTU1 (UniProt Q7Z7A3) | -0.061 | 0.025 | 0.052 | -0.006 | -0.051

Target | log2 fold change [1] | log2 fold change [2] | log2 fold change [3] | log2 fold change [4] | log2 fold change [5]
DHPS (UniProt M0R1T2) | -0.155 | – | – | – | –
EXOC4 (UniProt Q96A65) | -0.05 | 0.052 | 0.015 | 0.081 | -0.049
CTSC (UniProt P53634) | 0.018 | -0.012 | -0.039 | -0.01 | 0.056
CTSL (UniProt P07711) | -0.017 | -0.07 | 0.015 | 0.031 | 0.104
DLD (UniProt P09622) | 0.016 | 0.006 | -0.005 | -0.016 | 0.044
ERLIN1 (UniProt O75477) | -0.007 | -0.036 | 0.002 | -0.038 | -0.026
DDB1 isoform 2 (UniProt Q16531) | 0.028 | – | – | – | –
CUX1 isoform 2 (UniProt Q13948) | -0.067 | 0.013 | 0 | 0 | 0.023
EXOC6 (UniProt Q8TAG9) | -0.088 | -0.006 | 0.072 | 0.031 | -0.069
EEA1 (UniProt Q15075) | 0.022 | -0.015 | 0.011 | 0.021 | 0.038
DNAH11 (UniProt Q96DT5) | 0.047 | -0.387 | 0.089 | -0.021 | 0.092
FAM118B (UniProt Q9BPY3) | -0.276 | -0.01 | 0.208 | -0.019 | -0.009
E2F4 (UniProt Q16254) | 0.006 | 0.039 | 0.098 | 0.022 | -0.001
EXOC5 (UniProt O00471) | -0.069 | -0.006 | 0.07 | 0.066 | -0.018
DCUN1D1 (UniProt Q96GG9) | -0.011 | 0.064 | 0.073 | -0.033 | 0.003
DTWD1 (UniProt Q8N5C7) | -0.051 | -0.011 | 0.152 | -0.056 | 0.07
ELOC (UniProt Q15369) | 0.024 | 0.151 | 0.132 | -0.066 | -0.07
DCAF13 (UniProt Q9NV06) | 0.105 | -0.221 | -0.152 | 0.128 | 0
FAM193B (UniProt Q96PV7) | -0.115 | 0.011 | -0.103 | 0.273 | -0.115
DBN1 isoform 3 (UniProt Q16643) | 0.049 | 0.019 | -0.027 | 0.044 | 0.004
EXOC2 (UniProt Q96KP1) | -0.054 | 0.025 | 0.03 | 0.033 | 0.011
EDC3 (UniProt Q96F86) | -0.198 | 0.12 | 0.019 | 0.063 | 0.026
EFL1 (UniProt Q7Z2Z2) | -0.042 | 0.051 | 0.083 | 0.008 | -0.017
EXTL2 (UniProt Q9UBQ6) | 0.028 | 0.106 | 0.003 | 0.316 (active) | -0.211
CYFIP1 (UniProt Q7L576) | 0.009 | 0.005 | -0.009 | -0.005 | -0.029
EVC2 (UniProt Q86UK5) | -0.064 | -0.044 | -0.141 | 0.021 | 0.081
EDEM2 (UniProt Q9BV94) | 0.194 | 0.042 | 0.013 | -0.046 | 0.012
